Experimental findings from PubChem BioAssay AID686979 (National Center for Advancing Translational Sciences (NCATS), 2013) are described below.

Among all 420,000 compounds or so, about 50,000 (12%) were called active. Where a call stands in place of a potency, no number is given. About 26% were inconclusive and are not listed. The sample holds actives, similar compounds and a random draw of the others, so the mix is not that of the screen. Calls follow the shape of the dose curve; as a rule, active = well fitted inhibition curve with a large enough effect; inconclusive = small, poorly fitted or top-dose-only effect; inactive = flat fitted curve, though single readings scatter.
Potency is read from the fitted curve at half-maximal effect.

This experiment is described as follows: qHTS for Inhibitors of human tyrosyl-DNA phosphodiesterase 1 (TDP1): qHTS in cells in presence of CPT. Also: nearly all actives have a fitted effect of over 55% in size. Particulars: chicken DT40 Tdp1-/-;hTDP1 cells + 20 nM CPT, ATP luminescence, 48 h; series mostly up to 46.2 µM. The method, boiled down: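 Cell growth measured by CellTiter-Glo luminescence after a minimum 48 h, 37 C compound exposure with 20 nM CPT in Tdp1-knockout DT40 cells stably expressing hTDP1, seeded 400/well; qHTS titration format.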
In general terms: Quantitative high-throughput screening tests each substance at several concentrations.
For `CCOc1cc2c(Cl)ncnc2c(OCC)c1OCC`, the Potency result is “inactive”. For `CCOC(=O)c1cnc2c(C)cc(Cl)cc2c1NCCc1ccc(OC)c(OC)c1`, the Potency entry is “inactive”.

In the case of `CC1CCCCN1CCCNC(=O)Cn1ncc2c([nH]c3ccccc32)c1=O` (stereo not given), the Potency result is “inactive”. Take `COc1ccccc1NC(=O)c1cc(Cl)nc2ccccc12`: the Potency entry is “inactive”. With `CCN(CC)CCCNC(=O)c1cn(C)c2ccc(S(=O)(=O)N(C)C3CCCCC3)cc2c1=O`, the Potency entry was “inactive”. The same measure, in the same setting: for `CCNS(=O)(=O)c1ccc(NC(=O)CSc2nc(-c3ccco3)cc(C(F)(F)F)n2)cc1` the value was 7.31 µM (active); for `COc1ccc(S(=O)(=O)Nc2ccc3cn[nH]c3c2)cc1[N+](=O)[O-]`, “inactive”. Regarding `CCN(CC)C(=O)[C@H]1CC(CC(=O)NCc2ccco2)C(=O)N2CCc3c([nH]c4ccccc34)[C@]12C` (stereo not given in full), the Potency entry was “inactive”. Still for that read-out and setting: for `Cc1nc2ccccc2c(=O)n1Cc1ccc([N+](=O)[O-])cc1` the value was “inactive”; for `COc1ccccc1N1CCN(C(=O)c2cc(=O)c3cc(C)ccc3o2)CC1`, 14.6 µM (active).

For `COc1ccc(NS(=O)(=O)c2ccc(NC(C)=O)cc2)cc1OC`, the Potency was 9.2 µM (active). For `CN(C(=O)CSc1nnc(C2CC2)n1C)C1CCCc2ccccc21` (stereo not given), the Potency entry is “inactive”. For the compound `CCc1ccc(NC(=O)CN2CCC(C(=O)c3ccc(OC)cc3)CC2)cc1`, the Potency was 5.8 µM (active). Still for that read-out and setting: in the case of `CC1CCCCN1S(=O)(=O)CCNC(=O)c1ccccc1` (stereo not given) it was “inactive”; in that of `COc1ccc(C(=O)CCc2ccccc2O)c(OC)c1`, “inactive”. Turning to `Cc1cccc(N2CCN(C(=O)c3cccc(S(=O)(=O)N4CCc5ccccc5C4)c3)CC2C)c1` (stereo not given), the Potency is 9.2 µM (active). `CCOc1ccc(S(=O)(=O)N/N=C(\C)c2ccc(Cl)c(Cl)c2Cl)cc1`: the Potency result is “inactive”. Regarding `CCCN(CC(=O)Nc1ccccc1C)C(=O)c1ccc(OCC(=O)N2CCOCC2)c(OCC)c1`, the Potency result is “inactive”. As to `C/C(Nc1ccc2oc(=O)ccc2c1)=C1/C(=O)CC2[C@@H]1C2(C)C` (stereo not given in full), the activity change, negative = growth inhibition was 6.03% [at 9.04 µM] (inactive).

For `COC(=O)C[C@@H]1C=C[C@@H](NS(=O)(=O)c2cccc(OC)c2)[C@@H](CO)O1`, the Potency entry is “inactive”.

Consider `CCOC(=O)C1CCCN(C(=O)c2ccc3c(c2)sc2nc(-c4ccc(CC)cc4)cn23)C1` (stereo not given), for which the Potency was 4.11 µM (active). For `C[C@H](CO)N1C[C@H](C)[C@@H](CN(C)C(=O)Nc2ccc3c(c2)OCO3)Oc2c(cccc2N(C)C)C1=O`, the Potency result was “inactive”. `CCN(CC(=O)NCc1cccs1)C(=O)c1cccc(S(=O)(=O)Nc2ccccc2OC)c1`: the Potency result was “inactive”. As to `Cc1c(C=O)c2ccccc2n1CC(=O)O`, the Potency entry was “inactive”. On the same count and under the same terms, for `COC(=O)c1ccc(C(=O)NC2CC(C)(C)Cc3c2cnn3-c2ccc(F)cc2)nc1` (stereo not given) the value was 1.84 µM (active); for `COc1ccc(N=Cc2c(O)[nH]c3ccccc23)cc1OC`, “inactive”; for `Cc1ccc(OCC(=O)Oc2ccccc2[N+](=O)[O-])cc1`, “inactive”. As to `O=S(=O)(c1ccccc1)c1nc(-c2ccccc2)oc1NCCCN1CCOCC1`, the Potency result is “inactive”. Regarding `COc1ccc(CNC(=O)COC(=O)c2c(C)nn(-c3ccccc3)c2C)cc1OC`, the Potency entry was “inactive”. As for `CC(C)c1nnc(NC(=O)COC(=O)/C=C/c2ccc([N+](=O)[O-])cc2)s1`, the Potency entry was “inactive”. On to `CCCCN(CC)CCCNC(=O)Cn1ncc2c([nH]c3ccc(C)cc32)c1=O`, for which the Potency entry is “inactive”. Same read-out and setting: for `CCC(NC(=O)c1cc(COc2ccc(F)c(F)c2)on1)c1ccncc1` (stereo not given) the value was 20.6 µM (active); for `O=C(NCCc1ccccc1)C(=O)NCC1OCCN1S(=O)(=O)c1cccs1` (stereo not given), “inactive”; for `CCOC(=O)c1ccccc1C(=O)N1CCOCCOCCOCC1`, “inactive”. `Cc1cc(C(=O)NCC2Cc3cccc(-c4cncnc4)c3O2)c(C)o1` (stereo not given): the activity change, negative = growth inhibition was 6.48% [at 9.04 µM] (inactive). Regarding `COc1ccc(/C=C/c2noc(-c3ccccc3O)n2)cc1OC`, the Potency result is “inactive”. For `Cc1occc1C(=O)Nc1cccc(S(=O)(=O)N2CCOCC2)c1`, the Potency result was “inactive”. In the case of `Cc1nn(-c2ncccn2)c2c1C(=O)CC(C)(C)C2Br` (stereo not given), the Potency was 20.6 µM (active). In the case of `Cc1cccc(C)c1NC(=O)CN1CCN(c2ccc(F)cc2)CC1`, the Potency is 14.6 µM (active).

For the compound `O=C(/C=C/[C@H]1O[C@@H](n2ccc(=O)[nH]c2=O)[C@H](O)[C@@H]1O)NCc1ccccn1`, the Potency result was “inactive”. Consider `CCCC(=O)N1CCC(CCC(=O)NC2CC2)CC1`, for which the Potency entry was “inactive”. Same read-out and setting: for `O=C(OCC(=O)N1CCCCCC1)c1cnc(Cl)c(Cl)c1` the value was “inactive”.

Consider `COC(=O)c1ccc(S(=O)(=O)N2CCc3ccccc3C2)cc1`, for which the Potency result was “inactive”. Same read-out and setting: in the case of `Cn1c(=O)c2c(SCC(=O)NCC3CCCO3)nc(-c3ccccc3F)nc2n(C)c1=O` (stereo not given) it was “inactive”.

As for `COc1ccccc1OCCn1c(SCC(N)=O)nc2ccccc21`, the Potency entry was “inactive”. For `COc1ccc(OCC(=O)Nc2cc(C)c(Cl)cc2OC)c([N+](=O)[O-])c1`, the Potency entry is “inactive”. Same read-out and setting: for `CNC(=O)NC(=O)CSc1nnc(-c2ccc(F)cc2)n1CC1CCCO1` (stereo not given) the value was “inactive”. Take `C[C@H](CO)N1C[C@H](C)[C@@H](CN(C)C(=O)NC2CCCCC2)Oc2ccc(NC(=O)c3ccncc3)cc2C1=O`: the Potency result was “inactive”. On the same count and under the same terms, in the case of `Cc1cc(F)ccc1NS(=O)(=O)c1ccc(-n2cccn2)cc1` it was 14.6 µM (active); in that of `Cc1ccccc1N/N=C/c1ccc(N2CCOCC2)cc1`, “inactive”.

On to `N#C/C(=C\c1ccccc1)c1n[nH]c(Cn2cncn2)n1`, for which the Potency result is “inactive”. On the same count and under the same terms, in the case of `COc1ccc(Cl)cc1-n1c(=S)sc2c(=O)n(-c3ccc(F)cc3)c(SCC(=O)O)nc21` it was “inactive”; in that of `Cc1ccc(CSCC(=O)N(C)CC(=O)Nc2ccc(C)cc2)cc1`, “inactive”.

Consider `COCc1cc(=O)oc2cc(NS(=O)(=O)c3ccc(C)cc3)ccc12`, for which the Potency result was “inactive”.

As to `O=C(COC(=O)C1(c2ccc(F)cc2)CCCC1)N1CCNC1=O`, the Potency result is “inactive”.
